Results as given in PubChem BioAssay (NCATS).
Inconclusive results are not listed. Calls of active or inactive are those of the source. Unless noted, calls follow the shape of the dose curve; as a rule, active = well fitted curve in the direction sought with a large enough effect; inconclusive = small, poorly fitted or top-dose-only effect, or another doubt; inactive = no such curve, though single readings can be large; an effect the other way counts as inactive or inconclusive.

Legend:
[1] = molecular target: Peptidyl-prolyl cis-trans isomerase NIMA-interacting 1 (Homo sapiens) (UniProt Q13526); assay: qHTS Validation Assay to Find Inhibitors of Pin1 (AID 504536; active = well fitted inhibition curve with a large enough effect in the polarisation, with a control signal flat, not every such curve was filed as active; the % refers to the polarisation; also: potency is read from the fitted curve at half-maximal effect)
How it was run: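 Fluorescence polarization competition: compounds (titration) displace HiFluor-488-labeled Pin1-1b peptide from Pin1 (0.3 uM final) in pH 7.5 HEPES buffer with DTT, 10 min at room temperature; %Activity normalized to no-enzyme wells, curves fitted.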

[2] = molecular target: Phosphoglycerate kinase, glycosomal (Trypanosoma brucei brucei) (UniProt P07378); assay: qHTS Validation Assay to Find Inhibitors of Phosphoglycerate Kinase (AID 504547);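 also: control wells lack PGK and mark full inhibition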
How it was run: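 Inhibition of the enzyme is judged by a Kinase-Glo Plus luminescent signal following a one-hour incubation at room temperature. Because 1,3-BPG is unstable, it is made in situ by GAPDH at 100nM final; no-PGK wells define the baseline.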

[3] = molecular target: phosphoglycerate mutase (Leishmania major) (UniProt Q4Q090); assay: qHTS Validation Assay to Find Inhibitors of Phosphoglycerate Mutase (AID 504548); conditions: Potency: inhibition qHTS; also: series mostly up to about 58 µM; % is scaled to controls: 0 for no effect and ±100 for the full control effect
How it was run: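 Lm PGAM at 1.25 nM final with substrate in 100 mM TEA pH 7.6, 5 mM MgCl2, 0.01% Tween-20; 45 min at room temperature. Kinase-GloPlus added, 10 min, end-point luminescence read.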

[4] = molecular target: Ubiquitin carboxyl-terminal hydrolase 1 (Homo sapiens) (UniProt O94782); assay: Inhibitors of USP1/UAF1: Pilot qHTS (AID 504865); also: nearly all actives have a fitted effect of over 35% in size; also: potency is read from the fitted curve at half-maximal effect
How it was run: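 1nM USP1/UAF1 + cpd, 15 min RT; start w/ Ub-Rho 150nM final; kinetic FL 480/540 nm, 6 reads q60 s. Buffer 50mM HEPES pH 7.8, 0.5mM EDTA, 1mM TCEP, 0.01% Tween-20, 0.1 mg/ml BSA.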

[5] = qHTS for Inhibitors of ATXN expression: Validation of Cytotoxic Assay (AID 588349);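 also: cells exposed to compound for 72 hr; % is scaled to controls: 0 for no effect and ±100 for the full control effect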
How it was run: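 HEK293, compound dose series, 72 hr / 37 degrees C; viability via CellTiter Glo (intracellular ATP).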

[6] = qHTS for Inhibitors of ATXN expression: Validation (AID 588378); also: series mostly up to about 57 µM; % is scaled to controls: 0 for no effect and ±100 for the full control effect; nearly all actives have a fitted effect of over 75% in size
How it was run: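 Cells: HEK293-ATXN2-FFLuc, phenol-red free DMEM, 2 h attachment. Compound pin-transfer, 24 h, 37 degrees C, 5% CO2. CellTiter-Fluor 30 min, Ex405/Em525; Bright-Glo 5 min, luminescence 2 s exposure.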

[7] = molecular target: DNA dC->dU-editing enzyme APOBEC-3G (Homo sapiens) (UniProt Q9HC16); assay: qHTS for inhibitors of Vif-A3G interactions: Validation (AID 588379); also: 0% is about no effect
How it was run: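 HeLa cells stably expressing Vif and A3G-eYFP, 700 cells/well, incubated overnight at 37 deg C, then exposed to compound overnight at 37 deg C. Inhibition of Vif-mediated degradation read as increased yellow fluorescence (Ex 488/Em 500-530) by laser-scanning cytometry.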

[8] = molecular target: Estrogen receptor (Homo sapiens) (UniProt P03372); assay: qHTS assay for small molecule antagonists of estrogen receptor alpha signaling (AID 588513; active = well fitted curve in the direction sought with a large enough effect in the signal ratio, with a control signal flat, not every such curve was filed as active; the % refers to the signal ratio; also: % is scaled to controls: 0 for no effect and ±100 for the full control effect)
How it was run: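 Beta-lactamase reporter, antagonist mode, HEK 293 GripTite cells; 0.5nM E2 stimulus, 18 h, 37 C; CCF4 dye 2 h RT; fluorescence. IC50 and efficacy from Hill fits, normalized to E2 and DMSO.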

[9] = molecular target: Estrogen receptor (Homo sapiens) (UniProt P03372); assay: qHTS assay for small molecule agonists of estrogen receptor alpha signaling (AID 588514; calls by dose curve;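 also: 0% = vehicle only and 100% = reference agonist; nearly all actives have a fitted effect of over 70% in size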)
How it was run: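 Reporter-gene assay. […] controls beta-lactamase in HEK 293 GripTite cells; after 18 hrs with compound, CCF4 substrate is added for 2 hrs and fluorescence is read.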

[10] = molecular target: Bile acid receptor (Homo sapiens) (UniProt Q96RI1); assay: qHTS assay for small molecule antagonists of farnesoid X receptor signaling (AID 588526; calls by dose curve; also: % is scaled to controls: 0 for no effect and ±100 for the full control effect)
How it was run: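 Beta-lactamase reporter antagonist mode: HEK293T FXR-UAS-bla cells, titrated compound, CDCA stimulation, 16 h 37 C, CCF4 dye 2 h RT. Data normalized to CDCA 50 uM and DMSO; Hill-fit IC50.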

[11] = molecular target: Glucocorticoid receptor (Homo sapiens) (UniProt P04150); assay: qHTS assay for small molecule agonists of glucocorticoid receptor signaling (AID 588532; active = well fitted curve in the direction sought with a large enough effect in the signal ratio, with a control signal flat; the % refers to the signal ratio;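 also: 100% = dexamethasone at 0.1 µM and 0% = DMSO only wells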); conditions: HeLa MMTV-bla, beta-lactamase ratio, agonist, 18 h; stronger effect = higher value; percent of dexamethasone control, DMSO zero
How it was run: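 Agonist-mode qHTS: GRE-driven beta-lactamase in HeLa cells exposed 18 h to titrated compounds (up to 92 uM), then CCF4 ratio read after 2 h at RT; Hill-fitted EC50, efficacy relative to 0.1 uM dexamethasone.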

[12] = molecular target: Glucocorticoid receptor (Homo sapiens) (UniProt P04150); assay: qHTS assay for small molecule antagonists of glucocorticoid receptor signaling (AID 588533; active = well fitted inhibition curve with a large enough effect in the signal ratio, with a control signal flat, not every such curve was filed as active; the % refers to the signal ratio)
How it was run: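 Antagonist-mode qHTS: compound titrations added to GRE-bla HeLa cells, then dexamethasone 2 nM final; 18 h, 37 C. CCF4 FRET fluorescence normalized to dexamethasone and DMSO; IC50 from Hill fit.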

[13] = qHTS assay for small molecule antagonists of peroxisome proliferator-activated receptor delta signaling (AID 588535; active = well fitted inhibition curve with a large enough effect in the signal ratio, with a control signal flat, not every such curve was filed as active; the % refers to the signal ratio;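 as to max response: cells co-treated with a PPAR-delta agonist as stimulator during compound exposure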); conditions: HEK293T PPARd-UAS-bla, beta-lactamase FRET ratio, 18 h; 460 nm channel
How it was run: (§1)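 Cell-based beta-lactamase assay in antagonist mode: 4000 HEK293T PPAR-delta-UAS-bla cells per well, 5 hr preincubation then 18 hr compound incubation at 37 C. IC50 obtained by Hill equation fitting.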

[14] = molecular target: Peroxisome proliferator-activated receptor delta (Homo sapiens) (UniProt Q03181); assay: as above
How it was run: as §1

DNA dC->dU-editing enzyme APOBEC-3G (Homo sapiens), sequence (Q9HC16 whole entry, looked up): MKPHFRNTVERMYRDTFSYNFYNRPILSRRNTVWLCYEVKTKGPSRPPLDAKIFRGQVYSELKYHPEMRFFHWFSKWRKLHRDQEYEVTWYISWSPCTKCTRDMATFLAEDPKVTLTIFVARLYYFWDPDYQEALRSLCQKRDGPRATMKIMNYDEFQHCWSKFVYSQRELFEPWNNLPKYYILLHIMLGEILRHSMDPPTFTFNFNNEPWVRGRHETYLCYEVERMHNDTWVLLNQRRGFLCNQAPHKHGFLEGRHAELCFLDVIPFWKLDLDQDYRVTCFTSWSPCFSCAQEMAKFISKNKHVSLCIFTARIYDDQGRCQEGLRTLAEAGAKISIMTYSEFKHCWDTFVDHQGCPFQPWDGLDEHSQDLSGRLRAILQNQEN
Ubiquitin carboxyl-terminal hydrolase 1 (Homo sapiens), sequence (O94782 whole entry, looked up): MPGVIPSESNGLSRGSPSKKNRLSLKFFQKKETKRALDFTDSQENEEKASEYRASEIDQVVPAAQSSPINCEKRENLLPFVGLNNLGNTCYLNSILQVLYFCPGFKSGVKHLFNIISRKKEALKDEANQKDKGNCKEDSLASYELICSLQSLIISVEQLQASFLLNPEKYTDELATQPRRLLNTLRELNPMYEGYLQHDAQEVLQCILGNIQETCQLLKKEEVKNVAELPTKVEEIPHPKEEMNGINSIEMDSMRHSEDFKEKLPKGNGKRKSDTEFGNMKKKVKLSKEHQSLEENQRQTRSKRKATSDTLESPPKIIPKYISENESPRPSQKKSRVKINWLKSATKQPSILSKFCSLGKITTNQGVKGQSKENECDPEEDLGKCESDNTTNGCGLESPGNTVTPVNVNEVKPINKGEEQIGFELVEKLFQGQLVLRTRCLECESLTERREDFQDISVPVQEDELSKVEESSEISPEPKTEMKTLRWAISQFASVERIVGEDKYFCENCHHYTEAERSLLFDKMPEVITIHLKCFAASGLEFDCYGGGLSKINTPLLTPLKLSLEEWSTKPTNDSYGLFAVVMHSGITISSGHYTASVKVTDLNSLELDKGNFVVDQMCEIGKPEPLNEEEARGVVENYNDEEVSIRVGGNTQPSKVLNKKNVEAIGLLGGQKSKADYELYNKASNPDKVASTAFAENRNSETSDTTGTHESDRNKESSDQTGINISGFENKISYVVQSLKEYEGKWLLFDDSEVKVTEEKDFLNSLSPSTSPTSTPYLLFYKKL
phosphoglycerate mutase (Leishmania major), sequence (Q4Q090 1-553): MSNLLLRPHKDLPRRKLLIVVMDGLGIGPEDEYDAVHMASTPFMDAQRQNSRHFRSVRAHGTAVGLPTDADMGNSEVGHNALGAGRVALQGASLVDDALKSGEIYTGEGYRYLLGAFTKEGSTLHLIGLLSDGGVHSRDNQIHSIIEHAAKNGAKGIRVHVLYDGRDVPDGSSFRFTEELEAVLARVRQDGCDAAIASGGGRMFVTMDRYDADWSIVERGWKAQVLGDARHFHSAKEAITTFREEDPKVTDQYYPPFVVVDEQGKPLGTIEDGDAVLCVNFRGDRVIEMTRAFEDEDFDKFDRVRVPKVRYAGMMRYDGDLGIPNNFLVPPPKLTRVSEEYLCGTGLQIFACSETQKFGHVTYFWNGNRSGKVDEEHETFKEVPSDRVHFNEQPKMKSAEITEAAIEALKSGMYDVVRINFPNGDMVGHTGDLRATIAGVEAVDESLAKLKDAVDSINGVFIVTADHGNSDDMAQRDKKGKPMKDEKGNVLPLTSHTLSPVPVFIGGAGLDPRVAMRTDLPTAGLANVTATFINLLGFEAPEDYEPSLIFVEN
Phosphoglycerate kinase, glycosomal (Trypanosoma brucei brucei), sequence (P07378 whole entry, looked up): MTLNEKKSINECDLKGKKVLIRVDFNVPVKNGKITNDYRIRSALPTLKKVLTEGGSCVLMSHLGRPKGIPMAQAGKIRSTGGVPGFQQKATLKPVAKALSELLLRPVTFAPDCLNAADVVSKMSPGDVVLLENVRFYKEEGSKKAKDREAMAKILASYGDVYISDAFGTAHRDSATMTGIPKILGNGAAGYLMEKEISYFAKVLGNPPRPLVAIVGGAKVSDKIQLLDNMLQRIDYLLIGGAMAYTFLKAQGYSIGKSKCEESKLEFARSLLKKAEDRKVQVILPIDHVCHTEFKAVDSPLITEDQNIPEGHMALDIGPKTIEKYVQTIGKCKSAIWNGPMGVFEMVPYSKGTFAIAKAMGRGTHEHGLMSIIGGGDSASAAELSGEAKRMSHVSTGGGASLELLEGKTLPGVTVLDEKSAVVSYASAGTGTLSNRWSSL
Peptidyl-prolyl cis-trans isomerase NIMA-interacting 1 (Homo sapiens), sequence (Q13526 whole entry, looked up): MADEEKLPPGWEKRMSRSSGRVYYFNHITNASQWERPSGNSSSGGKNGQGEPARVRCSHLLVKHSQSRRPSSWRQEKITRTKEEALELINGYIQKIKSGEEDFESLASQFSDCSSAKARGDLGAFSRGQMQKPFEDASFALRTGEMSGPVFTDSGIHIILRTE
Estrogen receptor (Homo sapiens), sequence (P03372 whole entry, looked up): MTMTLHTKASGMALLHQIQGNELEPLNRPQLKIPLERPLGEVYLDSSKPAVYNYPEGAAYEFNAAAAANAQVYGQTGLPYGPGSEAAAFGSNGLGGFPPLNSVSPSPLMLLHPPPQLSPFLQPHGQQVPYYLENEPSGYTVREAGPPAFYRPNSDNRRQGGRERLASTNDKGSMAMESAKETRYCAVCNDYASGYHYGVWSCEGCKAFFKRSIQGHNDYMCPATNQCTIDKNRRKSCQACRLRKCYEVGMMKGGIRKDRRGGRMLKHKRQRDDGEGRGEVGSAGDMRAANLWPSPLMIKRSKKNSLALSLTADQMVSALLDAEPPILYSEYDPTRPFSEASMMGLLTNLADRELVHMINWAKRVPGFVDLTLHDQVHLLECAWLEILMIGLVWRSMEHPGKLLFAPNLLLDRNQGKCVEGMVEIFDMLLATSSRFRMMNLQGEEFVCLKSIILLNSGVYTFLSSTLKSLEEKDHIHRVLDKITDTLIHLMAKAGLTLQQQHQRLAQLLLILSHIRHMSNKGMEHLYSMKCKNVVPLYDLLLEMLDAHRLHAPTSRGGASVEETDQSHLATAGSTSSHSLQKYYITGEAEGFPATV
Glucocorticoid receptor (Homo sapiens), sequence (P04150 whole entry, looked up): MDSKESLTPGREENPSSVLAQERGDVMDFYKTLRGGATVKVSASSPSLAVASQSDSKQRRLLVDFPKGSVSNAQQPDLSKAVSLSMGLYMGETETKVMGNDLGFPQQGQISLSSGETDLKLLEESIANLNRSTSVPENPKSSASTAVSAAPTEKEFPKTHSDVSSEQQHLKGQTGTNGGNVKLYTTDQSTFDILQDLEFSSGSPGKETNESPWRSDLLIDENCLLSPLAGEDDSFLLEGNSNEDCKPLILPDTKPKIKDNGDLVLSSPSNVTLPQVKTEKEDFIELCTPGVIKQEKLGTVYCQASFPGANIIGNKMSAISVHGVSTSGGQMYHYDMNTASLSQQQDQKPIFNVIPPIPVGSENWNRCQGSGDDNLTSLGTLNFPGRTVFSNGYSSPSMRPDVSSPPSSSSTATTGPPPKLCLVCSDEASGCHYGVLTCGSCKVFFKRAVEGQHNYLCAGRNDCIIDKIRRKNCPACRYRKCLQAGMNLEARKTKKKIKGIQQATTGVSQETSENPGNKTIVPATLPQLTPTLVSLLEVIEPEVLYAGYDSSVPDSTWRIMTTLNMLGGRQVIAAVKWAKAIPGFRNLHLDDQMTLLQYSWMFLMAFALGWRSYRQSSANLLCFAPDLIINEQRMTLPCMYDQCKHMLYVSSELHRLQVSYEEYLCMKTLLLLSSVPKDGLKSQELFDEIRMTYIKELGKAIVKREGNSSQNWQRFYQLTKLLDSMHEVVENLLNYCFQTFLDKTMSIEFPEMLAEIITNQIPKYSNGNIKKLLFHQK
Peroxisome proliferator-activated receptor delta (Homo sapiens), sequence (Q03181 whole entry, looked up): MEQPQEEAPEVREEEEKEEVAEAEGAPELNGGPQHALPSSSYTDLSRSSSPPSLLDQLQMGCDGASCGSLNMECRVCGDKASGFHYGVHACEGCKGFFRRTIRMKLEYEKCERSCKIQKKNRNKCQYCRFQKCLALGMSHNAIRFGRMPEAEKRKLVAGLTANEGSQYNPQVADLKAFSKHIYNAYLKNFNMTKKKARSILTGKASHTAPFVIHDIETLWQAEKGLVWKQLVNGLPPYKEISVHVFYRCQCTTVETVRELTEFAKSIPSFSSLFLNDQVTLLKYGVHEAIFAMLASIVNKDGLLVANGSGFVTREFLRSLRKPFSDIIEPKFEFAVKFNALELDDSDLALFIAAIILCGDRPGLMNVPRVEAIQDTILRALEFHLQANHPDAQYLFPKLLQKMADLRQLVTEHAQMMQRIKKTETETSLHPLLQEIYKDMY
Bile acid receptor (Homo sapiens), sequence (Q96RI1 whole entry, looked up): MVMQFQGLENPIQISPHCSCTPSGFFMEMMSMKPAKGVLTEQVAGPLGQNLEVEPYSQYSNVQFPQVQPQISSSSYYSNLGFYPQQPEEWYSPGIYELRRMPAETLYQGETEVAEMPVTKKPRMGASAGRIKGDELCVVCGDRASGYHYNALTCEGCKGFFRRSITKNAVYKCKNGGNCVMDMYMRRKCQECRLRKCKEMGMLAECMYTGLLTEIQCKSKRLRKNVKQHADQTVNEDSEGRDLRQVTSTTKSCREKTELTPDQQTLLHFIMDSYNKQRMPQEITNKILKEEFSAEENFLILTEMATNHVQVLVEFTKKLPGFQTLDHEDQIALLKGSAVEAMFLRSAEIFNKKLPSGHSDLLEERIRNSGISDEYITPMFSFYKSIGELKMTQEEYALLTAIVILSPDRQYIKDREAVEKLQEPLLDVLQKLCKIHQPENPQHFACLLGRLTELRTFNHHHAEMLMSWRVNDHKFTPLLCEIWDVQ

C=CC(=O)c1ccc(CCCCCC)cc1
inactive: Potency [1] | Potency [2] | Potency [3] | Potency [5] | Potency [6]
active: Potency [4] 56.2 µM

OCC1O[C@H](O)C(Cl)C(O)C1O (stereo not given in full)
inactive: Potency [1] | Potency [2] | Potency [3] | Potency [4] | Potency [5] | Potency [6]

O=C(O)CC1CCCc2ccccc2C1O (stereo not given)
inactive: Potency [1] | Potency [2] | Potency [3] | Potency [4] | Potency [5] | Potency [6]

COc1cccc(OC)c1OCCNCC1COc2ccccc2O1 (stereo not given)
inactive: Potency [1] | Potency [2] | Potency [3] | Potency [4] | Potency [5] | Potency [6]

O=C(c1ccc(OCCCc2cnc[nH]2)cc1)C1CC1
inactive: Potency [1] | Potency [2] | Potency [3] | Potency [4] | Potency [5] | Potency [6]

Clc1ccc(N2CCN(Cc3c[nH]c4ncccc34)CC2)cc1
active: Potency [4] 50.1 µM
inactive: Potency [1] | Potency [2] | Potency [3] | Potency [5] | Potency [7]

CN1CCc2ccccc2Cc2[nH]c3ccccc3c2CC1
inactive: Potency [1] | Potency [2] | Potency [3] | Potency [4] | Potency [5] | Potency [6]

O=C1NC(=O)/C(=C/c2ccc(-c3ccc(F)cc3O)o2)S1
inactive: Potency [1] | Potency [2] | Potency [3] | Potency [5] | Potency [6]
active: Potency [4] 44.7 µM

CC1(C)CCC=[N+]1[O-]
inactive: Potency [1] | Potency [2] | Potency [3] | Potency [4] | Potency [5] | Potency [6]

CC(C)Cc1ccc([C@H](C)C(=O)O)cc1
inactive: Potency [1] | Potency [2] | Potency [3] | Potency [4] | Potency [5] | Potency [6]

C[C@@H](CN1CCC(Cc2ccccc2)CC1)[C@@H](O)c1ccc(O)cc1
inactive: Potency [1] | Potency [2] | Potency [3] | Potency [4] | Potency [5] | Potency [6] | Potency [7]

O=C(Nc1ccccc1)c1cc([N+](=O)[O-])ccc1Cl
15.1%: max response [13]
inactive: Potency [1] | Potency [2] | Potency [3] | Potency [4] | Potency [5] | Potency [6] | Potency [7] | outcome [8] | Potency [9] | outcome [10] | activation [11] -2.03% | Potency [12] | Potency [14]

CNC(=O)[C@H]1O[C@@H](n2cnc3c(NCc4cccc(I)c4)ncnc32)[C@H](O)[C@@H]1O
inactive: Potency [1] | Potency [2] | Potency [3] | Potency [4] | Potency [5] | Potency [6]

O=c1[nH]c2cc([N+](=O)[O-])c([N+](=O)[O-])cc2[nH]c1=O
inactive: Potency [1] | Potency [2] | Potency [3] | Potency [4] | Potency [5] | Potency [6] | Potency [7]

NCCCCCCCCCCN
inactive: Potency [1] | Potency [2] | Potency [3] | Potency [4] | Potency [6]

C[N+](C)(CCCCCC[N+](C)(C)CCCN1C(=O)c2cccc3cccc(c23)C1=O)CCCN1C(=O)c2cccc3cccc(c23)C1=O
inactive: Potency [1] | Potency [2] | Potency [3] | Potency [4] | Potency [5] | Potency [6]

CN(C)CCCO[C@@H]1[C@H]2OC(C)(C)O[C@H]2O[C@@H]1[C@H](O)CO
inactive: Potency [1] | Potency [2] | Potency [3] | Potency [4] | Potency [5] | Potency [6]

NC[C@H]1O[C@@H](n2cnc3c(N)ncnc32)[C@H](O)[C@@H]1O
inactive: Potency [1] | Potency [2] | Potency [3] | Potency [4] | Potency [5] | Potency [6]

C=CC(N)CCC(=O)O (stereo not given)
inactive: Potency [1] | Potency [2] | Potency [3] | Potency [4] | Potency [5] | Potency [6]

COc1cc2nc(N3CCN(C(=O)OCc4ccccc4)C(C(=O)NC(C)(C)C)C3)nc(N)c2cc1OC (stereo not given)
inactive: Potency [1] | Potency [2] | Potency [3] | Potency [4] | Potency [6]

NCCCCC(=O)O
inactive: Potency [1] | Potency [2] | Potency [3] | Potency [4] | Potency [5] | Potency [6]

O=C(O)c1cc(=O)c2ccccc2[nH]1
inactive: Potency [1] | Potency [2] | Potency [3] | Potency [4] | Potency [5] | Potency [6] | Potency [7]

CC(C)CC(NP(=O)(O)O[C@@H]1O[C@@H](C)[C@H](O)[C@@H](O)[C@H]1O)C(=O)NC(Cc1c[nH]c2ccccc12)C(=O)O (stereo not given in full)
inactive: Potency [1] | Potency [2] | Potency [3] | Potency [4] | Potency [5] | Potency [6]

NO
inactive: Potency [1] | Potency [2] | Potency [3] | Potency [4] | Potency [5] | Potency [6]

CC(C)NC[C@H](O)COc1cccc2[nH]ccc12
inactive: Potency [1] | Potency [2] | Potency [3] | Potency [4] | Potency [5] | Potency [6] | Potency [7]

NC(=O)C1=CN(C2OC(COP(=O)(O)OP(=O)(O)OC[C@H]3O[C@@H](n4cnc5c(N)ncnc54)[C@H](OP(=O)(O)O)[C@@H]3O)C(O)C2O)C=CC1 (stereo not given in full)
active: Potency [1] 5.36 µM
inactive: Potency [2] | Potency [3] | Potency [4] | Potency [5] | Potency [6]

N[C@@H](CC(=O)O)C(=O)O
inactive: Potency [1] | Potency [2] | Potency [3] | Potency [4] | Potency [5] | Potency [6] | Potency [7]

NCCNC(=O)c1ncsc1-c1cccc(F)c1
inactive: Potency [1] | Potency [2] | Potency [3] | Potency [4] | Potency [5] | Potency [6]

CN1CCc2cc(NC(=O)Nc3cccnc3)ccc21
inactive: Potency [1] | Potency [2] | Potency [3] | Potency [4] | Potency [5] | Potency [6]
